Hits are enriched below; roughly 1.4% of the tested compounds scored in any of these assays.
TSG101-PTAP inh = blocks PTAP/TSG101 interaction to inhibit HIV-1 budding; 340,000 tested, under 10 active; Potency, µM (highest dose often 115 µM), without a hit: at the highest dose activity change, negative = inhibition, hits mostly inhibitors; AID 493005; Fluorescence polarization, FITC-PTAP peptide / Tsg101 binding; active = well fitted inhibition curve with a large enough effect in the main read-out, with a control signal flat, not every such curve was filed as active; inconclusive = small, poorly fitted or top-dose-only effect, or effect the other way, or a change in a side signal; inactive = no such curve, though single readings can be large or run the other way; note: potency is the fitted concentration of half-maximal effect; % of control where 0% means no effect
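Steps: Tsg101 binding domain dispensed (10 uM final), compounds pinned in DMSO, FITC-labeled PTAP-motif peptide added (50 nM final); after 20 min binding at room temperature, polarization measured.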
ALOX12 inh = inhibitors of human 12S-lipoxygenase ALOX12; P18054; purified 12hLO, xylenol orange hydroperoxide absorbance; Potency, µM (highest dose often 108 µM), for inactives: at the top dose activity change, negative = inhibition, most hits filed as inhibitors; 1.1% of 580,000 active; AID 1671190; note: potency is the fitted concentration of half-maximal effect; % is set by controls: 0 for no effect and ±100 for the full control effect
Target sequence (P18054 whole entry, looked up): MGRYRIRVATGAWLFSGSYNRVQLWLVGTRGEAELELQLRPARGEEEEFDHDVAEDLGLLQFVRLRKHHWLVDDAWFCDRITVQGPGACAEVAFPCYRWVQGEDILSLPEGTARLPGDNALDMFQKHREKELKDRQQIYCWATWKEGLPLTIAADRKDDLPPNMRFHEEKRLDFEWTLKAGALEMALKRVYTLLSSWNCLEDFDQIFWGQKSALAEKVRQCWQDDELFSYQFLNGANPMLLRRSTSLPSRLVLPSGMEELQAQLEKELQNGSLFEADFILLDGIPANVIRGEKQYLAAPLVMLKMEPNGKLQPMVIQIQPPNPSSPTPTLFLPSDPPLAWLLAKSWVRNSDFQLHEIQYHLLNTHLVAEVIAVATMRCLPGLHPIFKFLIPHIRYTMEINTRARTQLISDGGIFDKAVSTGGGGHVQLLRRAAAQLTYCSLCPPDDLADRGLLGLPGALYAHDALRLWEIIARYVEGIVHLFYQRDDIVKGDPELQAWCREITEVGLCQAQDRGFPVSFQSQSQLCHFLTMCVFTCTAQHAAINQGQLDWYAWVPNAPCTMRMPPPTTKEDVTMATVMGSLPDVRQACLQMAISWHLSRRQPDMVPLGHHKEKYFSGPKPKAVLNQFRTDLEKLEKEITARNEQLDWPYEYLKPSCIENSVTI
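Purified human 12hLO (150 nM final) in 25 mM Hepes, 0.01% Triton X-100, pH 7.0 was preincubated 15 min at room temperature with compound. Then 40 uM arachidonic acid was added, 30 min. Hydroperoxide was read by Fe-XO absorbance ratio 573/405 nm.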
Vif-A3G inh = Vif-A3G binding inhibition; Q9HC16; HeLa A3G-eYFP + Vif (tagged APOBEC3G with the HIV-1 protein that degrades it), YFP fluorescence, overnight; Potency, µM (top dose mostly 46.1 µM), for the others: top-dose activity, negative = active, actives largely listed as inhibitors; 0.076% of 410,000 active; AID 602310; note: potency is the fitted concentration of half-maximal effect; % is set by controls: 0 for no effect and ±100 for the full control effect; nearly all actives have a fitted effect of over 60% in size
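Read-out is eYFP fluorescence (Ex 488/Em 500-530) from Vif-expressing HeLa A3G-eYFP cells; more signal means A3G escaped Vif-mediated degradation. Cells plated overnight, compound pinned in, incubated overnight at 37 deg C.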
S-ASM inh = inhibitors of human secretory acid sphingomyelinase | P17405 | 0.006% of 340,000 active | Potency, µM (series often up to 57.5 µM), inactives show top-dose activity change, negative = inhibition, actives largely listed as inhibitors | AID 504937 | placental ASM, HMU-PC fluorogenic substrate, 60 min; note: potency is the fitted concentration of half-maximal effect
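Steps: dispense placental human ASM, pin compound, wait 10 min at room temperature, add HMU-PC0 substrate at 9 uM final, incubate 60 min at 37 °C, add stop solution raising pH to 10, read fluorescence.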
Akt phos inh = Akt phosphorylation inhibition | 0.32% of 360,000 active | Neuro2A IGF-stimulated pAkt S473 HTRF, 20 min; stronger effect = lower value | activity change, % for hits at 50 µM; in the data active = activity change below about -80%; inconclusive = mostly about -51% to -80%; note: % is set by controls: 0 for no effect and ±100 for the full control effect
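Neuro2A cells in DMEM with 0.5% FBS, overnight at 37 deg C, given compound at single 50 µM final, then IGF (6 nM final) for 20 min at 37 deg C. Lysed; phospho-Akt Ser473 by HTRF after 24 h, 665/615 ratio.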
Vif-APOBEC3F blk = inhibitors of Vif-A3F interaction; HeLa A3F-eYFP + Vif (tagged APOBEC3F with the HIV-1 protein that degrades it), YFP fluorescence increase; Potency, µM (highest dose often 46.1 µM), for the others: at the highest dose activity, negative = active; 0.2% of 390,000 active; note: potency is the fitted concentration of half-maximal effect; % of control where 0% means no effect; nearly all actives have a fitted effect of over 65% in size
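HeLa cells stably expressing A3F-eYFP plus Vif, plated and incubated overnight at 37 deg C, then exposed to compounds overnight at 37 deg C. Blocked degradation read as raised yellow fluorescence (Ex 488/Em 500-530).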
* marks the source's active call; other numbers are inactive results; ! = not confirmed by another sample; [ ] = dose if it differs, or a comment. Unless noted, calls come from the whole dose curve; as a rule, active = well fitted curve in the direction sought with a large enough effect; inconclusive = small, poorly fitted or top-dose-only effect, or another doubt; inactive = no such curve, though single readings can be large; an effect the other way counts as inactive or inconclusive.

Screening COc1ccc(C(=O)N2CCC(c3nn(-c4ccc(OC)cc4)c(=O)[nH]3)CC2)cc1 returned ALOX12 inh 14%.
Screening Cc1cccc(Cn2cnc3c2c(=O)n(C)c(=O)n3C)c1 returned ALOX12 inh 7%.
Screening COc1ccc(C2CC(c3ccccc3)=NN2S(=O)(=O)c2ccccc2)cc1 (stereo unspecified) returned TSG101-PTAP inh 18%, ALOX12 inh 79%, Vif-A3G inh -29%, S-ASM inh -6%, Akt phos inh inactive and Vif-APOBEC3F blk inconclusive.
Screening CCCCCCC1C(C#N)=C(N)OC2=C1C(=O)CCC2 (stereo unspecified) returned TSG101-PTAP inh -1%, ALOX12 inh 32µM*, Vif-A3G inh 0%, S-ASM inh 2%, Akt phos inh inactive and Vif-APOBEC3F blk 0%.
Screening COCCCN1C(=O)C(=O)/C(=C(/O)c2ccc(S(=O)(=O)N3CCCCC3)cc2)C1c1ccc(O)c(OC)c1 (stereo unspecified) returned TSG101-PTAP inh -3%, ALOX12 inh inconclusive, Vif-A3G inh 3%, S-ASM inh -5%, Akt phos inh inactive and Vif-APOBEC3F blk -12%.
CCCc1cc(C(N)=O)c(NC(=O)c2ccoc2C)s1 was read as TSG101-PTAP inh 0%, ALOX12 inh 32µM*, Vif-A3G inh 2%, S-ASM inh -1%, Akt phos inh inactive and Vif-APOBEC3F blk -4%.
For C/C(=N\NC(=S)NCc1ccccc1)c1cccc(Br)c1 the results were TSG101-PTAP inh -1%, ALOX12 inh 32µM*, Vif-A3G inh -2%, S-ASM inh -9%, Akt phos inh inactive and Vif-APOBEC3F blk inconclusive.
Screening CSc1nsc(/C=C/Nc2ccc(Cl)cc2)c1C#N returned TSG101-PTAP inh 3%, ALOX12 inh 0%, Vif-A3G inh inconclusive, S-ASM inh 46%, Akt phos inh inactive and Vif-APOBEC3F blk inconclusive.
For COc1ccc(C(=O)N2CCC3(CC2)NC(=O)N(Cc2ccc(F)cc2)C3=O)cc1F the results were ALOX12 inh -11%.
For Cc1ccc(C(=O)N/N=C/c2ccc(N3CCOCC3)cc2)c(C)c1 the results were TSG101-PTAP inh 0%, ALOX12 inh 1%, Vif-A3G inh -1%, S-ASM inh 31%, Akt phos inh inactive and Vif-APOBEC3F blk -9%.
For S=C(NCCc1c[nH]c2ccccc12)Nc1ccc(Br)cc1 the results were ALOX12 inh 32µM*.
For CCCCn1c(O)c(C2=Nc3ccccc3SC(c3ccc(O)cc3)C2)c(=O)[nH]c1=O (stereo unspecified) the results were ALOX12 inh 28µM*.
For COc1ccc(/C=C(/C#N)C(=O)c2c(Cl)cccc2Cl)cc1 the results were ALOX12 inh 6.3µM*.
`O=[N+]([O-])c1ccc(Cl)cc1N1CCCCC1` gave TSG101-PTAP inh -1%, ALOX12 inh -13%, Vif-A3G inh 0%, S-ASM inh -7%, Akt phos inh inactive and Vif-APOBEC3F blk -11%.
Screening Cc1noc(C)c1-c1cc(-c2cccnc2)cn2cncc12 returned ALOX12 inh 22%[176 µM].
`CCC(NC(C)C)C(O)c1ccc(O)c(O)c1` (stereo unspecified) gave TSG101-PTAP inh 0%, ALOX12 inh 10µM*!, Vif-A3G inh -7%, S-ASM inh -2%, Akt phos inh inactive and Vif-APOBEC3F blk -5%.
`Cc1ccc(NC(=S)NCCC(c2ccccc2)c2ccccc2)c(C)c1` gave TSG101-PTAP inh -2%, ALOX12 inh inconclusive, Vif-A3G inh 5%, S-ASM inh -3%, Akt phos inh inactive and Vif-APOBEC3F blk -8%.
Screening Cc1ccc(-c2cc(C(=O)NCc3ccco3)c3ccccc3n2)s1 returned TSG101-PTAP inh 0%, ALOX12 inh 25µM*!, Vif-A3G inh -7%, S-ASM inh 495%, Akt phos inh inactive and Vif-APOBEC3F blk -7%.
For COc1ccc(CN2C(=O)[C@@H]3C[C@@H](CN3C3CCC3)Oc3ccccc32)cc1 the results were ALOX12 inh 165%[176 µM].
COc1ccc(CCNC(=S)NCc2ccc(Cl)c(Cl)c2)cc1OC was read as TSG101-PTAP inh -2%, ALOX12 inh 45µM*, Vif-A3G inh 7%, S-ASM inh -1%, Akt phos inh inactive and Vif-APOBEC3F blk -6%.
CC(CNC(=O)c1ccc(Nc2nc3ccccc3n3nnnc23)cc1)c1ccccc1 (stereo unspecified) was read as ALOX12 inh -14%, Vif-A3G inh 1% and Vif-APOBEC3F blk -13%.
COc1cc([N+](=O)[O-])c(OC)cc1SCc1n[nH]c(=S)n1-c1ccc(F)cc1 was read as TSG101-PTAP inh -6%, ALOX12 inh 45µM*, Vif-A3G inh -2%, S-ASM inh -11%, Akt phos inh inactive and Vif-APOBEC3F blk 1%.
S=C(NCc1ccc(Cl)cc1)Nc1ccc(Nc2ccccc2)cc1 was read as ALOX12 inh 18µM*.
For COc1ccc(S(=O)(=O)N(CC(=O)NC(C)C)Cc2ccccc2)cc1 the results were TSG101-PTAP inh 1%, ALOX12 inh -17%, Vif-A3G inh 0%, S-ASM inh 3%, Akt phos inh inactive and Vif-APOBEC3F blk -7%.
For Cc1cccc(NC(=O)NNS(=O)(=O)c2ccc(F)cc2)c1 the results were TSG101-PTAP inh -5%, ALOX12 inh 6%, Vif-A3G inh -5%, S-ASM inh 1%, Akt phos inh inactive and Vif-APOBEC3F blk -1%.
O=C(NCc1ccc(F)cc1)N1CCC(c2noc(-c3ccccn3)n2)C1 (stereo unspecified) was read as ALOX12 inh 32%.
`Cc1ccc(C(=O)O)cc1NC(=S)NC(=O)c1ccc([N+](=O)[O-])c(C)c1` gave TSG101-PTAP inh -5%, ALOX12 inh 20µM*, Vif-A3G inh 0%, S-ASM inh -5%, Akt phos inh inactive and Vif-APOBEC3F blk -4%.
COc1ccc(-c2cc(OC)c3ccccc3n2)cc1 was read as TSG101-PTAP inh -2%, ALOX12 inh 45µM*, Vif-A3G inh -3%, S-ASM inh 1%, Akt phos inh inactive and Vif-APOBEC3F blk 2%.
`O=S(Cc1ccccc1)Cc1c(F)cccc1Cl` (stereo unspecified) gave ALOX12 inh 1%.
`CC(=O)c1ccc(OCc2coc(-c3cccc(F)c3)n2)cc1` gave ALOX12 inh 45µM*.
CCN(CC)c1ccc(NS(=O)(=O)c2cc3[nH]c(=O)c(=O)[nH]c3cc2C)c(C)c1 was read as ALOX12 inh 45µM*, Vif-A3G inh 0% and Vif-APOBEC3F blk -1%.
`Fc1ccc(/C=N/Nc2ccc3ccccc3c2)c(F)c1` gave ALOX12 inh 2.5µM*.
CC(C)=CCc1c(O)ccc2c1OC(c1ccc(O)c(O)c1)CC2=O (stereo unspecified) was read as TSG101-PTAP inh 1%, ALOX12 inh 28µM*, Vif-A3G inh -20%, S-ASM inh -11%, Akt phos inh inactive and Vif-APOBEC3F blk 1%.
